Unmarked numbers belong to inactive results. Results filed as inconclusive are left out. Entries that show only a call come without a potency. Activity calls are given as the source filed them. Unless noted, calls follow the shape of the full dose curve.
Experiments:
[1] = molecular target: Thyrotropin receptor (Homo sapiens) (UniProt P16473); assay: qHTS assay to identify small molecule agonists of the thyroid stimulating hormone receptor (TSHR) signaling pathway (AID 1224843); also: nearly all actives have a fitted effect of over 45% in size; also: potency is read from the fitted curve at half-maximal effect
Thyrotropin receptor (Homo sapiens), sequence (P16473 whole entry, looked up): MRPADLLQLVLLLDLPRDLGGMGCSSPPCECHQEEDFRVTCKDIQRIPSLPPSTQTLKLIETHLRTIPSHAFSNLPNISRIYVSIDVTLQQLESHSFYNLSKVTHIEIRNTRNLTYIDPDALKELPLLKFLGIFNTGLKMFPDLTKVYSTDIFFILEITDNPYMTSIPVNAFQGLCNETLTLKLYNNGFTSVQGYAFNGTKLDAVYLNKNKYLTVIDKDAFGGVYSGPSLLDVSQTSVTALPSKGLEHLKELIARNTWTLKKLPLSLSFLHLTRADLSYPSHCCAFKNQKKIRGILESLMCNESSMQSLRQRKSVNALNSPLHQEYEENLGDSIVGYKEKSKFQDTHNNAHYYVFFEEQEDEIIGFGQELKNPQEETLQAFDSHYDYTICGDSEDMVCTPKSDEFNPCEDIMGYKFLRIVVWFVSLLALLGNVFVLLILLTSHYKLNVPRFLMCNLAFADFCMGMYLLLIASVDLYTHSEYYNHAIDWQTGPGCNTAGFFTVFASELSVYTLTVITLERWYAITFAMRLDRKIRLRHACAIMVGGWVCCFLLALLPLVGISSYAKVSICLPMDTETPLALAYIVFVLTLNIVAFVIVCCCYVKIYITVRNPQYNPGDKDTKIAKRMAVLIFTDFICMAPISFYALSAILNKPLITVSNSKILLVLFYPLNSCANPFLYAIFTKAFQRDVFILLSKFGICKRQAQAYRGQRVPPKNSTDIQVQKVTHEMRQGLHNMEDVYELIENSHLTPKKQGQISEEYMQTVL
Outline: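 Using 15 concentrations per compound in triplicate, cAMP production was monitored in TSHR-HEK293 cells after 30 min compound incubation at RT; HTRF reagents followed, with fluorescence intensity recorded after 1 h.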

[2] = qHTS assay to identify small molecule agonists of the hypoxia (HIF-1) signaling pathway - cell viability counter screen (AID 1224844); also: nearly all actives have a fitted effect of over 50% in size; also: potency is read from the fitted curve at half-maximal effect
Outline: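 In this counter screen, HRE-bla ME-180 cell viability after 17 hrs of compound exposure at 37C was read by CellTiter-Glo luminescence, multiplexed with the beta-lactamase reporter measurement.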

[3] = qHTS assay to identify small molecule agonists of H2AX (AID 1224845; active = well fitted activation curve with a large enough effect in the signal ratio in the repeat runs, not every such curve was filed as active; the % refers to the signal ratio)
Outline: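 Wild-type CHO-K1 cells plated overnight, then exposed 3 hr at 37C to compounds at 15 concentrations (0.76% DMSO). Lysed, then HTRF anti-pH2AX(S139)-cryptate/anti-H2AX-d2 detection after 24 hr at room temperature; emissions 665 and 620 nm.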

[4] = qHTS assay to identify small molecule agonists of the hypoxia (HIF-1) signaling pathway (AID 1224846; active = well fitted activation curve with a large enough effect in the signal ratio in the repeat runs, not every such curve was filed as active; the % refers to the signal ratio)
Outline: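 ME-180 HRE-bla reporter cells; compounds in DMSO, 17 h at 37C; read-out beta-lactamase via CCF4-AM FRET.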

[5] = qHTS assay to identify small molecule agonists of H2AX - cell viability counter screen (AID 1224847); also: nearly all actives have a fitted effect of over 30% in size; also: potency is read from the fitted curve at half-maximal effect
Outline: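 Counter-screen for viability: CellTiter-Glo ATP luminescence read after 3 h compound treatment (15-point titration, 0.76% DMSO final) of CHO-K1 cells at 37C, with 30 min room-temperature reagent incubation.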

[6] = qHTS assay to identify small molecule agonists of the estrogen related receptor (ERR) signaling pathway from Tox21 library (AID 1224849); details: ERR reporter cell line, ONE-Glo luciferase, 18 h; at 92.4 µM (top of the series) unless noted; also: nearly all actives have a fitted effect of over 15% in size
Outline: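 Luciferase activity in ERR pathway reporter cells served as the agonist readout; exposure lasted 18 h at 37 C, with ONE-Glo detection after 30 min at room temperature.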

[7] = qHTS RealTime-Glo MT Cell Viability Assay in HepG2 cells - 24 hour (AID 1224867; active = well fitted curve in the direction sought with a large enough effect in the repeat runs; an effect the other way counts as inactive or inconclusive; also: nearly all actives have a fitted effect of over 50% in size; also: potency is read from the fitted curve at half-maximal effect)
Outline: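 Tox21 10K library screened in qHTS format on HepG2 cells carrying RealTime-Glo reagents. Compounds were added after a 5 h preincubation, and the luminescent signal from continuous culture was measured repeatedly during 40 h treatment.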

[8] = qHTS RealTime-Glo MT Cell Viability Assay in HEK293 cells - 32 hour (AID 1224868; active = well fitted curve in the direction sought with a large enough effect in the repeat runs; an effect the other way counts as inactive or inconclusive; also: nearly all actives have a fitted effect of over 50% in size; also: potency is read from the fitted curve at half-maximal effect)
Outline: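 Luminescence generated by NanoLuc from substrate produced by living HEK293 cells served as the viability signal. Each value reflects the reading at its stated time point during continuous 40 h compound exposure at 37 C.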

[9] = A CellTox Green Cytotoxicity Assay to monitor cytotoxicity in HEK293 cells - 0 hour (AID 1224869; active = well fitted curve in the direction sought with a large enough effect in the repeat runs; an effect the other way counts as inactive or inconclusive; also: nearly all actives have a fitted effect of over 50% in size)
Outline: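 Real-time, in one plate: 600 HEK293 cells/well with dead-cell DNA dye, pinned compound after 5 h, 37 C incubation over 40 h; viable cells give no appreciable fluorescence.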

[10] = qHTS assay to identify small molecule antagonists of the estrogen related receptor (ERR) signaling pathway from Tox21 library (AID 1224848; active = well fitted curve in the direction sought with a large enough effect in the repeat runs; an effect the other way counts as inactive or inconclusive; also: nearly all actives have a fitted effect of over 50% in size; also: potency is read from the fitted curve at half-maximal effect)
Outline: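 Tox21 10K compounds in DMSO tested for ERR pathway antagonism in NTP's ERR cell line; 18 h, 37 C exposure; ONE-Glo luminescence.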

## CCC(C)COC(C)=O (configuration not stated)
[1]
  Potency: inactive
[2]
  Potency: inactive
[3]
  Potency: inactive
[4]
  outcome: inactive
[5]
  Potency: inactive
[6]
  activity change, positive = activation: 1.45%
[7]
  Potency: inactive
[8]
  Potency: inactive
[9]
  Potency: inactive

## CN(C)CCN1C(=O)c2ccccc2N(C)c2ccccc21
[1]
  Potency: inactive
[2]
  Potency: inactive
[3]
  Potency: inactive
[4]
  outcome: inactive
[5]
  Potency: inactive
[7]
  Potency: inactive
[8]
  Potency: inactive
[9]
  Potency: inactive

## Nc1cccc2c1CN(C1CCC(=O)NC1=O)C2=O (configuration not stated)
[1]
  Potency: inactive
[2]
  Potency: inactive
[3]
  Potency: inactive
[4]
  outcome: inactive
[5]
  Potency: inactive
[7]
  Potency: inactive
[8]
  Potency: inactive
[9]
  Potency: inactive

## O=c1[nH]ncc2ccccc12
[1]
  Potency: inactive
[2]
  Potency: inactive
[3]
  Potency: inactive
[4]
  outcome: inactive
[5]
  Potency: inactive
[7]
  Potency: inactive
[8]
  Potency: inactive
[9]
  Potency: inactive

## CC=C(Cl)Cl
[1]
  Potency: inactive
[2]
  Potency: inactive
[3]
  Potency: inactive
[4]
  outcome: inactive
[5]
  Potency: inactive
[7]
  Potency: inactive
[8]
  Potency: inactive
[9]
  Potency: inactive

## CNC(=O)c1cnn(-c2nc(N)c3ncn([C@@H]4O[C@H](CO)[C@@H](O)[C@H]4O)c3n2)c1
[1]
  Potency: inactive
[2]
  Potency: inactive
[3]
  Potency: inactive
[4]
  outcome: inactive
[5]
  Potency: inactive
[7]
  Potency: inactive
[8]
  Potency: inactive
[9]
  Potency: inactive

## CC1(C)O[C@@H]2C[C@H]3[C@@H]4C[C@H](F)C5=CC(=O)C=C[C@]5(C)[C@H]4[C@@H](O)C[C@]3(C)[C@]2(C(=O)CO)O1
[1]
  Potency: inactive
[2]
  Potency: inactive
[3]
  Potency: inactive
[4]
  outcome: inactive
[5]
  Potency: inactive
[7]
  Potency: inactive
[8]
  Potency: inactive
[9]
  Potency: inactive

## c1ccc2c(c1)CCc1ccccc1N2
[1]
  Potency: inactive
[2]
  Potency: inactive
[3]
  Potency: inactive
[4]
  outcome: inactive
[5]
  Potency: 101 µM (active)
[7]
  Potency: inactive
[8]
  Potency: inactive
[9]
  Potency: inactive

## CCOC(=O)C1=C(C)NC(C)=C(C(=O)OC)C1c1cccc(Cl)c1Cl (configuration not stated)
[1]
  Potency: inactive
[2]
  Potency: inactive
[3]
  Potency: inactive
[4]
  outcome: inactive
[5]
  Potency: inactive
[6]
  activity change, positive = activation: -28.7% [at 42.5 µM]
[9]
  Potency: inactive

## CCC(=O)OC
[1]
  Potency: inactive
[2]
  Potency: inactive
[3]
  Potency: inactive
[4]
  outcome: inactive
[5]
  Potency: inactive
[7]
  Potency: inactive
[8]
  Potency: inactive
[9]
  Potency: inactive

## O=c1[nH]c2ccc(Cl)cc2o1
[1]
  Potency: inactive
[2]
  Potency: inactive
[3]
  Potency: inactive
[4]
  outcome: inactive
[5]
  Potency: inactive
[10]
  Potency: inactive
[6]
  activity change, positive = activation: 4.04%
[7]
  Potency: inactive
[8]
  Potency: inactive
[9]
  Potency: inactive

## CCCCCCC(C)(C)C(=O)O
[1]
  Potency: inactive
[2]
  Potency: inactive
[3]
  Potency: inactive
[4]
  outcome: inactive
[5]
  Potency: inactive
[6]
  activity change, positive = activation: -23%
[7]
  Potency: inactive
[8]
  Potency: inactive
[9]
  Potency: inactive

## C[C@@]12CCC[C@H]1[C@@H]1CC[C@H]3C[C@@H](O)CC[C@]3(C)[C@H]1CC2
[1]
  Potency: inactive
[2]
  Potency: inactive
[3]
  Potency: inactive
[4]
  outcome: inactive
[5]
  Potency: inactive
[10]
  Potency: inactive
[6]
  activity change, positive = activation: -6.1% [at 42.5 µM]
[7]
  Potency: inactive
[8]
  Potency: inactive
[9]
  Potency: inactive

## CC(=O)Oc1ccc([N+](=O)[O-])cc1CCl
[1]
  Potency: inactive
[2]
  Potency: 49 µM (active)
[3]
  Potency: inactive
[4]
  outcome: inactive
[5]
  Potency: inactive
[6]
  activity change, positive = activation: -12.3%
[7]
  Potency: inactive
[8]
  Potency: 3.89 µM (active)
[9]
  Potency: inactive

## COC(=O)CCS
[1]
  Potency: inactive
[2]
  Potency: inactive
[3]
  Potency: inactive
[4]
  outcome: inactive
[5]
  Potency: inactive
[7]
  Potency: inactive
[8]
  Potency: inactive
[9]
  Potency: inactive

## C(=C\c1ccccc1)/c1ccccc1
[1]
  Potency: inactive
[2]
  Potency: inactive
[3]
  Potency: inactive
[4]
  outcome: inactive
[5]
  Potency: inactive
[10]
  Potency: inactive
[7]
  Potency: inactive
[8]
  Potency: inactive
[9]
  Potency: inactive

## CC(C)C[C@H](NC(=O)[C@H](CCc1ccccc1)NC(=O)CN1CCOCC1)C(=O)N[C@@H](Cc1ccccc1)C(=O)N[C@@H](CC(C)C)C(=O)[C@@]1(C)CO1
[1]
  Potency: inactive
[2]
  Potency: 0.213 µM (active)
[3]
  Potency: inactive
[4]
  outcome: inactive
[5]
  Potency: inactive
[10]
  Potency: 0.0596 µM (active)
[6]
  activity change, positive = activation: -67.1% [at 42.5 µM]
[7]
  Potency: 0.0674 µM (active)
[8]
  Potency: 0.0379 µM (active)
[9]
  Potency: inactive

## CCCCCCCCCI
[1]
  Potency: 24.8 µM (active)
[2]
  Potency: inactive
[3]
  Potency: inactive
[4]
  outcome: inactive
[5]
  Potency: inactive
[6]
  activity change, positive = activation: 3.18%
[8]
  Potency: inactive
[9]
  Potency: inactive

## Cc1[nH]cnc1CN1CCc2c(c3ccccc3n2C)C1=O
[1]
  Potency: inactive
[2]
  Potency: inactive
[3]
  Potency: inactive
[4]
  outcome: inactive
[5]
  Potency: inactive
[10]
  Potency: inactive
[6]
  activity change, positive = activation: -18.3% [at 42.5 µM]
[7]
  Potency: inactive
[8]
  Potency: inactive
[9]
  Potency: inactive

## CCC1NC(=O)c2cc(S(N)(=O)=O)c(Cl)cc2N1 (configuration not stated)
[1]
  Potency: inactive
[2]
  Potency: inactive
[3]
  Potency: inactive
[4]
  outcome: inactive
[5]
  Potency: inactive
[7]
  Potency: inactive
[8]
  Potency: inactive
[9]
  Potency: inactive

## C=C(C)CCCC(C)CCO (configuration not stated)
[1]
  Potency: inactive
[2]
  Potency: inactive
[3]
  Potency: inactive
[4]
  outcome: inactive
[5]
  Potency: inactive
[7]
  Potency: inactive
[8]
  Potency: inactive
[9]
  Potency: inactive

## C1C[C@@H]2[C@H]3CC[C@H](C3)[C@@H]2C1
[1]
  Potency: inactive
[2]
  Potency: inactive
[3]
  Potency: inactive
[4]
  outcome: inactive
[5]
  Potency: inactive
[7]
  Potency: inactive
[8]
  Potency: inactive
[9]
  Potency: inactive

## COC(=O)C1=C(C)NC(C)=C(C(=O)O[C@@H]2CCCN(Cc3ccccc3)C2)[C@@H]1c1cccc([N+](=O)[O-])c1
[1]
  Potency: inactive
[2]
  Potency: inactive
[3]
  Potency: inactive
[4]
  outcome: inactive
[5]
  Potency: inactive
[10]
  Potency: 23.7 µM (active)
[6]
  activity change, positive = activation: -34.6% [at 42.5 µM]
[7]
  Potency: inactive
[8]
  Potency: inactive
[9]
  Potency: inactive

From PubChem BioAssay (Tox21)
